Several values for one entry are separate records, joined by “and”; a condition that tells them apart may be missing. Equal entries are not always repeated. About 83,000 compounds went through this panel and 20% of them were active in at least one assay; those are over-represented in the sample as a whole.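 A percent growth of 40 corresponds to 60% growth inhibition; 0 means no net growth; -100 means all cells died. Active threshold: below 10.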 Activity calls are given as the source filed them.
Assays:
Test in all cases: NCI-60 one-dose screen, 48 h (100 = growth as untreated, 0 = no growth, -100 = all killed)
Conditions in all cases: 10 µM unless noted
[1] = tested on: SR leukemia
[2] = tested on: RPMI-8226 leukemia
[3] = tested on: OVCAR-8 ovarian
[4] = tested on: OVCAR-5 ovarian
[5] = tested on: OVCAR-4 ovarian
[6] = tested on: SK-OV-3 ovarian
[7] = tested on: IGROV1 ovarian
[8] = tested on: OVCAR-3 ovarian
[9] = tested on: HS 578T breast
[10] = tested on: NCI/ADR-RES ovarian

Measured: growth

N#C/C(=C1C=C/C(=N/O)C(Br)=C/1)c1ccccc1
inactive: [4] 52.2% | [5] 42.1% | [6] 29.1% | [9] 42.6%
active: [1] 7.83% | [2] 6.28% | [3] 1.66% | [7] 4.78% | [8] -3.84% | [10] 9.55%

CC(C)C(=O)Nc1ccc([N+](=O)[O-])c(C(F)(F)F)c1
94.5% (inactive) and 5.73% (active): [7]
inactive: [1] 76.4% and 88.4% | [2] 63.9% | [3] 101% and 56.1% | [4] 90.4% | [5] 83.1% and 92.5% | [6] 80.2% and 99.6% | [8] 86.3% and 98.2% | [9] 101% and 85.4% | [10] 86.2% and 96%

COc1c(/C(C)=N/N=c2sc(C(C)=O)nn2-c2ccc(Cl)cc2)c(Oc2ccccc2)c(OC)c2occc12
inactive: [1] 107% and 104% | [2] 107% and 96.3% | [3] 102% | [4] 104% and 97.7% | [5] 102% and 97.9% | [6] 137% and 107% | [7] 102% and 94.5% | [8] 102% | [9] 103% | [10] 96.5% and 99.7%

Cc1cc(=O)[nH]c(O)c1C#N
inactive: [1] 94.8% and 122% | [2] 119% and 332% | [3] 105% and 101% | [4] 93.7% and 90% | [5] 99.8% and 104% | [6] 105% and 96.2% | [7] 100% | [8] 112% | [9] 120% and 109% | [10] 106% and 105%

Cc1ccc(S(=O)(=O)Nc2ccc3cc([N+](=O)[O-])ccc3c2[N+](=O)[O-])cc1
inactive: [1] 91.8% and 64.3% | [2] 51.6% and 38.2% | [3] 81.3% and 96.4% | [4] 96.9% and 106% | [5] 81.4% and 106% | [6] 78% and 103% | [7] 75.1% and 88.1% | [8] 46% and 98.9% | [9] 77.3% and 94.7% | [10] 79.5% and 105%

O=[N+]([O-])c1ccccc1N(S(=O)(=O)c1ccccc1)S(=O)(=O)c1ccccc1
inactive: [1] 85.8% and 101% | [2] 85.4% and 90.4% | [3] 98.2% and 95.6% | [4] 105% and 101% | [5] 115% | [6] 109% and 111% | [7] 99.2% and 96.7% | [8] 107% and 93.5% | [9] 113% | [10] 98.9% and 86.3%

N/C(=N\N=C\c1ccc2c(c1)OCO2)N/N=C\c1ccc2c(c1)OCO2
active: [1] -8.73%
inactive: [2] 98.5% and 67.3% | [3] 102% and 95% | [4] 122% and 96.9% | [5] 93.8% | [6] 118% and 111% | [7] 112% and 96.8% | [8] 126% and 101% | [9] 115% and 92.5% | [10] 101% and 82.6%

CCOc1ccc2cc(-c3nn(CC4CCNCC4)c4ncnc(N)c34)ccc2c1
59.3% (inactive) and -25.2% (active): [1]
inactive: [3] 92.1% and 58.5% | [4] 92% and 70.5% | [5] 55.8% and 42.7% | [6] 91.7% and 45.9% | [7] 92.7% and 47.8% | [8] 101% and 74.7% | [9] 83.8% and 22.1% | [10] 99.5% and 93.5%
90.6% (inactive) and -13.2% (active): [2]

CC(=O)Nc1cc(S(=O)(=O)O)cc2cc(S(=O)(=O)O)c(N=Nc3ccccc3)c(O)c12
inactive: [1] 98.8% and 92.1% | [2] 104% and 96.3% | [3] 109% and 99.5% | [4] 122% and 113% | [5] 109% | [6] 128% and 104% | [7] 117% and 101% | [8] 121% and 109% | [9] 92.9% and 103% | [10] 107% and 105%

CC(=O)Oc1cc(C(=O)O)cc(OC(C)=O)c1OC(C)=O
inactive: [1] 117% and 101% | [2] 96.7% and 102% | [3] 103% and 99.9% | [4] 117% and 94.9% | [5] 109% and 97% | [6] 94.1% and 102% | [7] 130% and 95.8% | [8] 105% | [9] 99.5% and 112% | [10] 103% and 96.7%

Oc1ccccc1C=NCC1CCC(CN=Cc2ccccc2O)CC1 (stereo not given)
inactive: [1] 69.4% | [2] 90.9% | [3] 79.9% | [4] 67.6% | [5] 116% | [6] 95% | [7] 68.1% | [8] 116% | [9] 114% | [10] 80.4%

c1ccc2cc(C[n+]3ccn(Cc4ccc5ccccc5n4)c3)ccc2c1
inactive: [4] 13.4% and 50.9% | [5] 11.5% and 33.7% | [7] 11.6% and 25.1% | [9] 27.8% and 33% | [10] 103% and 102%
3.76% (active) and 13.1% (inactive): [2]
-3.69% (active) and 31.5% (inactive): [1]
1.74% (active) and 23.8% (inactive): [3]
-1.69% (active) and 21.7% (inactive): [8]
-11.7% (active) and 34.2% (inactive): [6]

Oc1ccc(/C=C/c2ccccc2)cc1
inactive: [1] 48.6% and 69.6% | [2] 61.3% and 81.8% | [3] 66.2% and 50.5% | [4] 97.5% and 140% | [5] 61.5% | [6] 94.8% and 99.4% | [7] 57.5% and 59.9% | [8] 79.1% and 76.5% | [9] 86.7% | [10] 43.5% and 41.6%

O=[N+]([O-])c1ccccc1/C=N\Nc1ccccc1
inactive: [1] 98.5% and 51.8% | [2] 77.5% and 95.6% | [3] 91.1% and 89.9% | [4] 91.1% and 89.2% | [5] 82.2% and 86.3% | [6] 90.6% and 93.7% | [7] 74.4% and 59.1% | [8] 94.5% and 92.7% | [9] 90.3% and 118% | [10] 73.3% and 75.6%

Nc1nc(SC/C=C/CCl)c2[nH]cnc2n1
inactive: [1] 77.5% | [2] 100% | [3] 103% and 97.6% | [4] 109% and 101% | [5] 116% and 100% | [6] 99.4% and 112% | [7] 114% and 97.3% | [8] 117% and 120% | [9] 112% and 125% | [10] 103% and 106%
